Assay [1] is described as follows: antimalarial activity against Dd2 strain (AID 2302;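 active means growth inhibition above 50% at the single 2 µM test dose, taken to imply half-maximal potency below 2 µM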;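 further: 0% = DMSO untreated growth and 100% = chloroquine plus artemisinin killed control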). The conditions noted are these: P. falciparum Dd2 in RBCs, LDH growth readout, 72 h; at 2 µM; active compounds read high.
Assay [2] can be described thus: HepG2 cytotoxicity, primary screen, cytotoxicity control for P. falciparum antimalarial project, cell-based, ATP luminescence (AID 2303;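 active means inhibition above 50%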;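 further: 0% = DMSO wells and 100% = digitonin-killed cells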). The note with it: HepG2 viability, 24-48 h, at 10 µM, active compounds read high.
In assay [3] the target is L-lactate dehydrogenase (Plasmodium falciparum (isolate CDC / Honduras)) (UniProt Q27743). Kind of assay: PfLDH activity inhibition – cell lysate, 3D7 strain, counter-screen for P. falciparum growth inhibition project (AID 2304).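 Further: 0% = vehicle and 100% = reference inhibitor.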 The note with it: P. falciparum 3D7 crude extract, LDH APAD/NBT absorbance; at 2 µM; active compounds read high.
L-lactate dehydrogenase (Plasmodium falciparum (isolate CDC / Honduras)), sequence (Q27743 whole entry, looked up): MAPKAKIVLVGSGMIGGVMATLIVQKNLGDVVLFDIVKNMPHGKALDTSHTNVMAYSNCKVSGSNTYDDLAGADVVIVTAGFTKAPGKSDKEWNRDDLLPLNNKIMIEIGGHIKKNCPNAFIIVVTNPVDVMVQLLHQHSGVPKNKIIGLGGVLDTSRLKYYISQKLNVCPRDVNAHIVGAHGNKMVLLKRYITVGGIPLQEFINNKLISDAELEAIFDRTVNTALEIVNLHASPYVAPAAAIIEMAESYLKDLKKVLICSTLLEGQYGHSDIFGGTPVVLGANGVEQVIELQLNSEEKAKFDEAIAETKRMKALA
Assay [4] in a line: inhibition of 3D7 malaria parasite growth – strain 3D7 (AID 2306).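 Further: 0% = DMSO wells and 100% = chloroquine plus artemisinin control wells.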 The conditions noted are these: P. falciparum 3D7 erythrocytic growth, LDH absorbance, 72 h; at 2 µM; active compounds read high.
The target of assay [5] is Calcium-dependent protein kinase 1 (Plasmodium falciparum (isolate 3D7)) (UniProt P62344). Put plainly: PfCDPK1 kinase inhibitors, biochemical, TCAMS library (AID 1159585; cut-off not given, nearly all actives have IC50 up to about 0.98 µM;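 further: inhibitors leave more ATP so luminescence rises with inhibition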). The conditions noted are these: recombinant PfCDPK1, Kinase-Glo ATP depletion luminescence. In general terms: Kinase-Glo measures the ATP left after a reaction by luminescence.
Calcium-dependent protein kinase 1 (Plasmodium falciparum (isolate 3D7)), sequence (P62344 whole entry, looked up): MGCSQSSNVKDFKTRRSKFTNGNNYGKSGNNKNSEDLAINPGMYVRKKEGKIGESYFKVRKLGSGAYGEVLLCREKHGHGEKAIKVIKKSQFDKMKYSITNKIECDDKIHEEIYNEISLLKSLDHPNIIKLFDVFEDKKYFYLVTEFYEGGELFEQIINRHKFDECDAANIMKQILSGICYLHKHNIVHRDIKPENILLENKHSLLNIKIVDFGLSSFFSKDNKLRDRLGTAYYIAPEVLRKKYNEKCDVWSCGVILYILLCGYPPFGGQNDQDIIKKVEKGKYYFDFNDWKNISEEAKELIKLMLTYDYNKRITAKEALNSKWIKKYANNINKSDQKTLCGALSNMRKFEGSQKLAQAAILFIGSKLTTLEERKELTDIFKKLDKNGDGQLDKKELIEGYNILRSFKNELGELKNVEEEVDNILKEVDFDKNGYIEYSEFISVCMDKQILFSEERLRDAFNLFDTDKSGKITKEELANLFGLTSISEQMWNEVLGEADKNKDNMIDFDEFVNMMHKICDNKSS
In assay [6] the target is Plasmodium falciparum protein kinase 6 (PK6, PF3D7_1337100) (UniProt Q8IDW1). Kind of assay: PfPK6 kinase inhibitors, biochemical, TCAMS library (AID 1159586). The conditions noted are these: recombinant PfPK6, Kinase-Glo ATP depletion luminescence.
Plasmodium falciparum protein kinase 6 (PK6, PF3D7_1337100), sequence (Q8IDW1 1-305): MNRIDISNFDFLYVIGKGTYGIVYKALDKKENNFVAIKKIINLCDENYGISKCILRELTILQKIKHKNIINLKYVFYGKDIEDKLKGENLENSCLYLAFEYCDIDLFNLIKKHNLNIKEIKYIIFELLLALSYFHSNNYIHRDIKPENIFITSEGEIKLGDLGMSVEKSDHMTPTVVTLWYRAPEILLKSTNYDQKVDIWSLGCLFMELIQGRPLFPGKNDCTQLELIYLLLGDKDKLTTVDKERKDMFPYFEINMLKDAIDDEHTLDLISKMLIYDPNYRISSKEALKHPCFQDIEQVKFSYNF
For assay [7], the target named is Protein kinase 7 (PK7), Plasmodium falciparum 3D7 (PF3D7_0213400) (UniProt Q7YTF7). Put plainly: inhibition of Plasmodium PK7 catalytic activity – biochemical, TCAMS antimalarial set, Kinase-Glo luminescence (AID 1159587). The conditions noted are these: recombinant PfPK7, Kinase-Glo ATP depletion luminescence.
Protein kinase 7 (PK7), Plasmodium falciparum 3D7 (PF3D7_0213400), sequence (Q7YTF7 1-343): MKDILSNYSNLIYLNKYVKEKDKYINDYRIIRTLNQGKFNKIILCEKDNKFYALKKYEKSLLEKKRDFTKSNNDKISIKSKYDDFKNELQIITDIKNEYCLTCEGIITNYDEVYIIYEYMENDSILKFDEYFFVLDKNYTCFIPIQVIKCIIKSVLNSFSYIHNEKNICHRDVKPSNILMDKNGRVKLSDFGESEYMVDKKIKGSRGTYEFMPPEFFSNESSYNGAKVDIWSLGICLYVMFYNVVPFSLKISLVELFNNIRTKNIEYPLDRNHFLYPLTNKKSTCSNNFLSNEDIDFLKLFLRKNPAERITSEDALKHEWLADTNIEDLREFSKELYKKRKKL
In assay [8] the target is Calcium-dependent protein kinase 4 (Plasmodium falciparum (isolate 3D7)) (UniProt Q8IBS5). Kind of assay: PfCDPK4 kinase inhibitors, biochemical, TCAMS library (AID 1159588; cut-off not given, nearly all actives have IC50 up to about 0.91 µM). The conditions noted are these: recombinant PfCDPK4, Kinase-Glo ATP depletion luminescence.
Calcium-dependent protein kinase 4 (Plasmodium falciparum (isolate 3D7)), sequence (Q8IBS5 whole entry, looked up): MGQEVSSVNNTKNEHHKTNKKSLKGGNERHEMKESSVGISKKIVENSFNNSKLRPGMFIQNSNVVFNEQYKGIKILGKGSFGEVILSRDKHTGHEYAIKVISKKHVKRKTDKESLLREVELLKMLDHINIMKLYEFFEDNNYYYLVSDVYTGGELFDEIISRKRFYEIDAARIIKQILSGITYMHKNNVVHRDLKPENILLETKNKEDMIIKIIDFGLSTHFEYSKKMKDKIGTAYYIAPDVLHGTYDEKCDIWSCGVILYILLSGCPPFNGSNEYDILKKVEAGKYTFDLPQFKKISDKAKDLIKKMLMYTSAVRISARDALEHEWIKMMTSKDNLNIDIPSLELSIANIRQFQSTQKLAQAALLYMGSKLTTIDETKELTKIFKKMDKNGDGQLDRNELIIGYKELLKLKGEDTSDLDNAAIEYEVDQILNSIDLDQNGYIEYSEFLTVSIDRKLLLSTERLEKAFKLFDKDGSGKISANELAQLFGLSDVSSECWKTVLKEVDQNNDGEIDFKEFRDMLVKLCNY

A number with no mark means an inactive call. For part of these data: Entries with a potency or affinity are not part of this list. Activity calls are given as the source filed them. Unless noted, how the calls were made is not given here.

With `CC(C)(C)c1ccc(OC(=O)c2ccc(NC(=O)N[C@@H](Cc3ccc(O)cc3)C(=O)NC3CCN(Cc4ccc(O)cc4)C3)cc2)cc1` (some centres undefined), the growth inhibition in assay [1] is 67% (active); in assay [4], 92% (active). Moreover, the figures for the inhibition in assay [2] and in assay [3] were 0% and -3%, respectively. Besides, the outcome in assay [5], in assay [6], in assay [7] and in assay [8] was inactive.

Take `O=C(Nc1cccc(-c2ccc(CN3CCNCC3)cc2)c1)c1cccc(Cl)c1`: the growth inhibition in assay [1] was 4%; in assay [4], 92% (active). Moreover, the figures for the inhibition in assay [2] and in assay [3] were 30% and -4%, respectively. Besides, the result in assay [5], in assay [6], in assay [7] and in assay [8] was inactive.

Take `O=C(NCC1CCC(CNCCCc2ccccc2)CC1)Nc1ccc(Cl)c(Cl)c1` (centres undefined): the growth inhibition was 2% in assay [1] and 99% (active) in assay [4]. Besides, the values for the inhibition in assay [2] and in assay [3] were 26% and -6%, respectively. Further, the outcome in assay [5], in assay [6], in assay [7] and in assay [8] was inactive.

Turning to `N#Cc1ccc(-c2ccc(C(=O)Nc3ccc4c(c3)CCN(C3CCC3)CC4)nc2)cc1`, the growth inhibition in assay [1] was 63% (active); in assay [4], 99% (active). Further, the inhibition is 21% in assay [2] and 0% in assay [3]. Further, the outcome in assay [5], in assay [6], in assay [7] and in assay [8] was inactive.

As to `Cc1ccc(C(=O)Nc2cccc([N+](=O)[O-])c2)cc1S(=O)(=O)N1CC(C)CC(C)C1` (centres undefined), the growth inhibition was 42% in assay [1] and 100% (active) in assay [4]. Besides, the inhibition was 24% in assay [2] and -1% in assay [3]. Further, the result in assay [5], in assay [6], in assay [7] and in assay [8] was inactive.

For `COc1ccc(C[C@@H](N)C(=O)N[C@H]2[C@@H](O)[C@H](n3cnc4c(N(C)C)ncnc43)O[C@@H]2CO)cc1`, the growth inhibition was 100% (active) in assay [1] and 101% (active) in assay [4]. The figures for the inhibition in assay [2] and in assay [3] were 99% (active) and 0%, respectively. Further, the result in assay [5], in assay [6], in assay [7] and in assay [8] was inactive.

Turning to `CCCC(=O)Nc1ccc(OCCN(Cc2ccccc2OC(F)(F)F)c2ccc(C(F)(F)F)c(C#N)c2)cc1`, the growth inhibition was 97% (active) in assay [1] and 85% (active) in assay [4]. Further, the inhibition in assay [2] was -11%; in assay [3], -1%. Besides, the result in assay [5], in assay [6], in assay [7] and in assay [8] was inactive.

For `CN(C(=O)Nc1ccc(F)cc1)C1CCN(CCCCCNC(=O)/C=C/c2ccc(Cl)c(Cl)c2)CC1`, the results for the growth inhibition in assay [1] and in assay [4] were -3% and 89% (active), respectively. In addition, the inhibition is 38% in assay [2] and -5% in assay [3]. In addition, the outcome in assay [5], in assay [6], in assay [7] and in assay [8] was inactive.

For the compound `N=C(N)c1ccc(NCc2cccc(C(=O)O)c2)cc1`, the growth inhibition in assay [1] was 79% (active); in assay [4], 84% (active). The inhibition is 7% in assay [2] and -2% in assay [3]. In addition, the outcome in assay [5], in assay [6], in assay [7] and in assay [8] was inactive.

In the case of `CNc1ccc(CNCc2cccc(-c3ccc(-c4nc5c(C)cccc5[nH]4)cc3)c2)cc1`, the growth inhibition in assay [1] is 83% (active); in assay [4], 102% (active). Besides, the inhibition in assay [2] was 26%; in assay [3], -4%. In addition, the result in assay [5], in assay [6], in assay [7] and in assay [8] was inactive.

Turning to `CCCCCCCCCCNCC(O)c1ccc(O)c(C(=O)OC)c1` (centres undefined), the growth inhibition in assay [1] and in assay [4] was 97% (active) each time. In addition, the inhibition in assay [2] was 3%; in assay [3] it was -7%. The result in assay [5], in assay [6], in assay [7] and in assay [8] was inactive.

On to `CCc1cn2c3c(cc(C(=O)N[C@@H](Cc4cccc(Cl)c4)[C@H](O)CNC4CC4)cc13)N(C)S(=O)(=O)CC2`, for which the growth inhibition in assay [1] and in assay [4] was 98% (active) each time. In addition, the inhibition in assay [2] is 10%; in assay [3] it was -1%. Also, the outcome in assay [5], in assay [6], in assay [7] and in assay [8] was inactive.

For `Cc1cc(NCCCCCCN)nc(Nc2ccc(Cl)cc2)n1`, the growth inhibition in assay [1] is 26%; in assay [4], 100% (active). The inhibition in assay [2] is 25%; in assay [3] it was 1%. Further, the result in assay [5], in assay [6], in assay [7] and in assay [8] was inactive.

As for `COc1ccc(Nc2nccc(NCCNC(=O)Nc3cc(C)ccc3C)n2)cc1`, the growth inhibition in assay [1] was -3%; in assay [4], 85% (active). In addition, the figures for the inhibition in assay [2] and in assay [3] were 10% and 2%, respectively. Moreover, the outcome in assay [5], in assay [6], in assay [7] and in assay [8] was inactive.

For `NC(N)=NC(=O)Nc1cc(F)c(Cl)c(Br)c1`, the figures for the growth inhibition in assay [1] and in assay [4] were 50% (active) and 101% (active), respectively. The values for the inhibition in assay [2] and in assay [3] were -3% and 1%, respectively. Further, the outcome in assay [5], in assay [6], in assay [7] and in assay [8] was inactive.

With `COc1cc(NCCCNC(=O)c2cc3c(Cl)cc(Cl)cc3[nH]2)nc2ccccc12`, the growth inhibition in assay [1] and in assay [4] was 100% (active) in each case. The inhibition was 96% (active) in assay [2] and -1% in assay [3]. In addition, the outcome in assay [5], in assay [6], in assay [7] and in assay [8] was inactive.

With `CCCOc1ccc(CCCON2C(N)=NC(N)=NC2(C)C)cc1`, the growth inhibition was 94% (active) in assay [1] and 95% (active) in assay [4]. Moreover, the inhibition is 65% (active) in assay [2] and 0% in assay [3]. Moreover, the outcome in assay [5], in assay [6], in assay [7] and in assay [8] was inactive.

On to `Cc1cccc(C(=O)Nc2ccc(N3CCCN(Cc4cccc(O)c4)CC3)cc2)c1`, for which the growth inhibition in assay [1] was 44%; in assay [4], 92% (active). Also, the inhibition in assay [2] was 2%; in assay [3], -3%. The outcome in assay [5], in assay [6], in assay [7] and in assay [8] was inactive.

The term inhibition denotes the drop in the measured response relative to a control, in per cent.

These data come from PubChem BioAssay.
